# Experimental data reported in ChEMBL document CHEMBL1961873, “Compounds: GSK PKIS; Assays: Nanosyn kinase panel” (2012).
# Legend:
# [1] = molecular target: Sphingosine kinase 1 (Homo sapiens) (UniProt Q9NYA1); details: at 1 µM;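 note: mean SPHK1 inhibition value reported from the GSK PKIS kinase panel screen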
# [2] = molecular target: T1, Sphingosine kinase 2 (Homo sapiens) (UniProt Q9NRA0); details: at 0.1 µM
# T1 sequence (whole entry): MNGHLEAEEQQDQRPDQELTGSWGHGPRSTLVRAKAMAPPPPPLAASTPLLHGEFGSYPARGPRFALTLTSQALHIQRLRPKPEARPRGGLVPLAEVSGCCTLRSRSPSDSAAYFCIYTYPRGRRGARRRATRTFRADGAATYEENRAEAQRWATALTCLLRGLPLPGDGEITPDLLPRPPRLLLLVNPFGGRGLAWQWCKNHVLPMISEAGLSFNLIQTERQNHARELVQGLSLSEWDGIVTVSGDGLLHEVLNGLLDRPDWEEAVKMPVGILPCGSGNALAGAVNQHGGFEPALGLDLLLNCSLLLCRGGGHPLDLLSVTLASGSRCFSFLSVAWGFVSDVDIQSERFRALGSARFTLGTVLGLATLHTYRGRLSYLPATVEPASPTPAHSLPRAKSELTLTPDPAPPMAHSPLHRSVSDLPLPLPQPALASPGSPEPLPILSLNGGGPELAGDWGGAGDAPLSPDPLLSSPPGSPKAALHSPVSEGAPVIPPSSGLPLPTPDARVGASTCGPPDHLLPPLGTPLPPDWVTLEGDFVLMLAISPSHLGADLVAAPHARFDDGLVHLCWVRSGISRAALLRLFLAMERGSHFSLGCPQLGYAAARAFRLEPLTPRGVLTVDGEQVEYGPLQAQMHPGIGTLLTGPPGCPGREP
# [3] = molecular target: T1, Sphingosine kinase 2 (Homo sapiens); details: at 1 µM
# [4] = molecular target: Casein kinase II subunit alpha (Homo sapiens) (UniProt P68400); details: at 0.1 µM
# [5] = molecular target: Casein kinase II subunit alpha (Homo sapiens) (UniProt P68400); details: at 1 µM
# [6] = molecular target: T2, Inhibitor of nuclear factor kappa-B kinase subunit alpha (Homo sapiens) (UniProt O15111); details: at 0.1 µM
# T2 sequence (whole entry): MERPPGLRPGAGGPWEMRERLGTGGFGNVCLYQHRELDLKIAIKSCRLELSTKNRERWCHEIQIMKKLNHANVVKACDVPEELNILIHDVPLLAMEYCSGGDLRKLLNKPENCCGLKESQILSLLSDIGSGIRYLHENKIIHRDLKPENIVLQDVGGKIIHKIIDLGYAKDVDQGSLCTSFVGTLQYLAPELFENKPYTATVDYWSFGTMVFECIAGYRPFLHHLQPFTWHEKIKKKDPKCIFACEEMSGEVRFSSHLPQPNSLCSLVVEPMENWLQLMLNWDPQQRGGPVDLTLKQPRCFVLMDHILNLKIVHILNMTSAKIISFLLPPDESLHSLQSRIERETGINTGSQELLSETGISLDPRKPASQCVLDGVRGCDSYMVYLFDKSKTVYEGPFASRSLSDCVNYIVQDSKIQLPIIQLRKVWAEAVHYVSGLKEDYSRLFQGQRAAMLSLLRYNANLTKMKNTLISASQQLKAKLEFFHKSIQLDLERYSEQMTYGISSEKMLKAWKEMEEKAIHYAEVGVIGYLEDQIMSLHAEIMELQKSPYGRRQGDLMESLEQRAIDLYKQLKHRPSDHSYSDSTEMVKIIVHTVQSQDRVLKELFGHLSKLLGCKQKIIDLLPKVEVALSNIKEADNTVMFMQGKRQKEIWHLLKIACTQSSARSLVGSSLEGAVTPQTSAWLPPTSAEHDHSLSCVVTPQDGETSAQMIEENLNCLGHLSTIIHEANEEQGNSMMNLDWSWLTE
# [7] = molecular target: T2, Inhibitor of nuclear factor kappa-B kinase subunit alpha (Homo sapiens); details: at 1 µM
# [8] = molecular target: T3, Inhibitor of nuclear factor kappa-B kinase subunit beta (Homo sapiens) (UniProt O14920); details: at 0.1 µM
# T3 sequence (whole entry): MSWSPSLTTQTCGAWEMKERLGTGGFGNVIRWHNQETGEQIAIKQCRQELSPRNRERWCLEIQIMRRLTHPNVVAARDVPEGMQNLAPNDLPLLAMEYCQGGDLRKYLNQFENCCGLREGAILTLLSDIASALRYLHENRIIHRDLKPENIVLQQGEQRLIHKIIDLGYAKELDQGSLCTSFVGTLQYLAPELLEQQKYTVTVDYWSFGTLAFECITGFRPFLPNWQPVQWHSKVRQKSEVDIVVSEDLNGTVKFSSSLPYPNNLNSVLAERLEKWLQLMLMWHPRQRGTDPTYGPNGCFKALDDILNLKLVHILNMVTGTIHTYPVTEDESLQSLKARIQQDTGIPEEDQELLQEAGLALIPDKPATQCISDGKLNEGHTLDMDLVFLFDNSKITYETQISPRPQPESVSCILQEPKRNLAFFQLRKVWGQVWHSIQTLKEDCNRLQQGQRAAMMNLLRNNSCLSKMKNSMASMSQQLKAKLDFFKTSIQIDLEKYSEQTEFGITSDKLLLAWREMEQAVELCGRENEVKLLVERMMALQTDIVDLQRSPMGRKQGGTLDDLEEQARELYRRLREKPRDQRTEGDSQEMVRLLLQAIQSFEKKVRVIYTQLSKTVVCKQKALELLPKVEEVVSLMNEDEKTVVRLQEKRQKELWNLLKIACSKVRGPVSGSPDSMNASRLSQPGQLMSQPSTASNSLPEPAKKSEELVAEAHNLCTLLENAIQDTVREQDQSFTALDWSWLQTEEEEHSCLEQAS
# [9] = molecular target: T3, Inhibitor of nuclear factor kappa-B kinase subunit beta (Homo sapiens); details: at 1 µM
# [10] = molecular target: T4, Inhibitor of nuclear factor kappa-B kinase subunit epsilon (Homo sapiens) (UniProt Q14164); details: at 0.1 µM
# T4 sequence (whole entry): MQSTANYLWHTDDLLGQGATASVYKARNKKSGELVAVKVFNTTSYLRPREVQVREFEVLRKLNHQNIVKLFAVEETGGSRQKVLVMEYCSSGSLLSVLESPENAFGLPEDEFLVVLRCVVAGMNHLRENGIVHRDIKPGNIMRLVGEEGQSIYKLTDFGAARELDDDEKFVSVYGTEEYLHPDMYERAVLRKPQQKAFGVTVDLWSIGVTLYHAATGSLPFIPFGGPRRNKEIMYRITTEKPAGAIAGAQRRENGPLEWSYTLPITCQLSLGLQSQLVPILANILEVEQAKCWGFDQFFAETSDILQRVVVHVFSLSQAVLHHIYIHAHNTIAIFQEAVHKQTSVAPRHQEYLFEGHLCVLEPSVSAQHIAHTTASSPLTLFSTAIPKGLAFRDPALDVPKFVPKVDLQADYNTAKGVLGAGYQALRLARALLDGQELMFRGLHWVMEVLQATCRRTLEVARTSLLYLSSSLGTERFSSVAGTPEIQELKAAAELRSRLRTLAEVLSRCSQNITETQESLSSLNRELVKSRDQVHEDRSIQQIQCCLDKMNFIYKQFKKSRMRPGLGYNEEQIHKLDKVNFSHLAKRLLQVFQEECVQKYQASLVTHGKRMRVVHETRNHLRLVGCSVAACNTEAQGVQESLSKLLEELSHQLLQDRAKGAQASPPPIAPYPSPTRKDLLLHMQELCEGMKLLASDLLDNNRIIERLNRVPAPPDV
# [11] = molecular target: T4, Inhibitor of nuclear factor kappa-B kinase subunit epsilon (Homo sapiens); details: at 1 µM
# [12] = molecular target: T5, Serine/threonine-protein kinase Nek1 (Homo sapiens) (UniProt Q96PY6); details: at 0.1 µM
# T5 sequence (whole entry): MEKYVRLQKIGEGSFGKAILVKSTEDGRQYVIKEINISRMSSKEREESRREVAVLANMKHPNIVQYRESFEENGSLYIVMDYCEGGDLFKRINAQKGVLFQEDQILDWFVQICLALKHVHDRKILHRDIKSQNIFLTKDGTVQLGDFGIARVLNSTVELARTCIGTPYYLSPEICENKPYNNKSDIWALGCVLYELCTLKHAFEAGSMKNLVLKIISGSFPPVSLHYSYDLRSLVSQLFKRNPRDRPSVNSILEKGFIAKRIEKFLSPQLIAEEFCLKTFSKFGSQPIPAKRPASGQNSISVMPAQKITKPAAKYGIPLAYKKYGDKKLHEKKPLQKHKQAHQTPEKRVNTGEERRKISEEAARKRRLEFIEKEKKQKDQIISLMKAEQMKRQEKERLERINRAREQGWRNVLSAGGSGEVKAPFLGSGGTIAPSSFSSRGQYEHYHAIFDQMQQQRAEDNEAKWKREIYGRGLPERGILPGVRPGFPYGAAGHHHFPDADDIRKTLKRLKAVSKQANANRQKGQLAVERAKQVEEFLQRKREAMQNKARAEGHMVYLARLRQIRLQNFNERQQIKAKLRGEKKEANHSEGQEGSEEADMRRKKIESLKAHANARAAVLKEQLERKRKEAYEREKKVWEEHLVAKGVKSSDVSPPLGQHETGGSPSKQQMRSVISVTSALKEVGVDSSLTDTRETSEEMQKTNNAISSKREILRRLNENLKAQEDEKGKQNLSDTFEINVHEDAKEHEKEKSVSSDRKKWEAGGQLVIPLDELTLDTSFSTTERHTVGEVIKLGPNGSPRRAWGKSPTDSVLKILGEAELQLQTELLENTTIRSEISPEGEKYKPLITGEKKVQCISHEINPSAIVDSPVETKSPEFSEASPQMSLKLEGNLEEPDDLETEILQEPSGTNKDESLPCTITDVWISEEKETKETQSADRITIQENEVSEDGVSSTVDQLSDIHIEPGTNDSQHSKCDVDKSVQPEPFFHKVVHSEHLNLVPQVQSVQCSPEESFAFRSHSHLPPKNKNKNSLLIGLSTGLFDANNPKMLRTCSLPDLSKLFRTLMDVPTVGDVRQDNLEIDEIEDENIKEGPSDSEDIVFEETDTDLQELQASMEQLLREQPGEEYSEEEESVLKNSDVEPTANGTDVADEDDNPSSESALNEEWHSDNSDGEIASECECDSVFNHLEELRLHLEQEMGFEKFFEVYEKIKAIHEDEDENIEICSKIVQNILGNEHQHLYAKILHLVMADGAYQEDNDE
# [13] = molecular target: T5, Serine/threonine-protein kinase Nek1 (Homo sapiens); details: at 1 µM
# [14] = molecular target: T6, Serine/threonine-protein kinase Nek2 (Homo sapiens) (UniProt P51955); details: at 0.1 µM
# T6 sequence (whole entry): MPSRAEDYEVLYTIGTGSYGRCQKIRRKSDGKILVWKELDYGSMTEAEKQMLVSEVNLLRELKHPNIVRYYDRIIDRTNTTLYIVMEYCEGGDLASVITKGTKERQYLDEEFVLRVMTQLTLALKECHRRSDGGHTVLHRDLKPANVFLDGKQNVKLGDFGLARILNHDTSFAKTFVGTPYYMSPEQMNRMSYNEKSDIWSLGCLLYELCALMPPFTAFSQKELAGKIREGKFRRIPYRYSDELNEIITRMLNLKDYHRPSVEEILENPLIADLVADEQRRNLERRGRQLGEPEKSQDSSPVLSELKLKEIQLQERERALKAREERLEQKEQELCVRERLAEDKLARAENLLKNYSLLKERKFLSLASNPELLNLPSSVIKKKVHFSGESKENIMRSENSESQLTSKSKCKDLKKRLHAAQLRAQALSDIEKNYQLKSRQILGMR
# [15] = molecular target: T6, Serine/threonine-protein kinase Nek2 (Homo sapiens); details: at 1 µM
# [16] = molecular target: Serine/threonine-protein kinase Nek6 (Homo sapiens) (UniProt Q9HC98); details: at 0.1 µM
# [17] = molecular target: Serine/threonine-protein kinase Nek6 (Homo sapiens) (UniProt Q9HC98); details: at 1 µM
# [18] = molecular target: Serine/threonine-protein kinase Nek7 (Homo sapiens) (UniProt Q8TDX7); details: at 0.1 µM
# [19] = molecular target: Serine/threonine-protein kinase Nek7 (Homo sapiens) (UniProt Q8TDX7); details: at 1 µM
# [20] = molecular target: T7, Serine/threonine-protein kinase Nek9 (Homo sapiens) (UniProt Q8TD19); details: at 0.1 µM;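 note: reported value is the mean percent inhibition of NEK9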
# T7 sequence (whole entry): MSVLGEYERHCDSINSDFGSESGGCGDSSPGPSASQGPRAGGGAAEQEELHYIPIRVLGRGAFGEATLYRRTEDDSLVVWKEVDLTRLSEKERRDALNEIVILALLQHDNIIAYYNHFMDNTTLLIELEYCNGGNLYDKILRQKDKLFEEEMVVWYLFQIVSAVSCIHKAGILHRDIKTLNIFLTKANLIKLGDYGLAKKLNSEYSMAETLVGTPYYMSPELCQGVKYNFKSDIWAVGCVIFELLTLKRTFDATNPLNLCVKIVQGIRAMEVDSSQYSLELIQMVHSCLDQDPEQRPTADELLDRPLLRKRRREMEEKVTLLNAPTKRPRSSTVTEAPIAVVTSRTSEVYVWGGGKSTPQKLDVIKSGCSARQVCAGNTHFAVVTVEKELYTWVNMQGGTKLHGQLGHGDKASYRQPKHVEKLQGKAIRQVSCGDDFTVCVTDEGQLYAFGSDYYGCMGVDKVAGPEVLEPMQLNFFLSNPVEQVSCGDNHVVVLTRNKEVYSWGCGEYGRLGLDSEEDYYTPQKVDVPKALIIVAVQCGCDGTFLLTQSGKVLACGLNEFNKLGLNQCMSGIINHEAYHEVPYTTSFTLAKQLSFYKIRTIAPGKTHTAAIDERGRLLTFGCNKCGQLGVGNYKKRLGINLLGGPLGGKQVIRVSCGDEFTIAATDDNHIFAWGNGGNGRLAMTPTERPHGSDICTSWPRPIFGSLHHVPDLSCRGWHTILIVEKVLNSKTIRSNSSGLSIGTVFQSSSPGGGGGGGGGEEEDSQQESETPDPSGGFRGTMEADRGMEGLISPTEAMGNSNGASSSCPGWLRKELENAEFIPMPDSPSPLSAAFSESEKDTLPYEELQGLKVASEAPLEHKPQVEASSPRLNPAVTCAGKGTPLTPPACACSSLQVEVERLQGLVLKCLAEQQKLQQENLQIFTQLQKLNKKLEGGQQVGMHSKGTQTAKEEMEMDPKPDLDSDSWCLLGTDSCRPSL
# Sequence of Serine/threonine-protein kinase Nek6 (Homo sapiens) (Q9HC98 whole entry): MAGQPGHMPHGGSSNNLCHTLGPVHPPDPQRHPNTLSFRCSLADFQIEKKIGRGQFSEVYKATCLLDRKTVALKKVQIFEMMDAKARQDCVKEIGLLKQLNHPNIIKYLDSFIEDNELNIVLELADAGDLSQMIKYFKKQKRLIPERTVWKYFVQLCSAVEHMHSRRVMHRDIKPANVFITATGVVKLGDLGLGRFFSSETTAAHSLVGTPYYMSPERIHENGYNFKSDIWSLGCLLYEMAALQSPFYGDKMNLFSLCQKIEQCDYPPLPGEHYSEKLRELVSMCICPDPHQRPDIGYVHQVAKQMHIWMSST
# Sequence of Serine/threonine-protein kinase Nek7 (Homo sapiens) (Q8TDX7 whole entry, looked up): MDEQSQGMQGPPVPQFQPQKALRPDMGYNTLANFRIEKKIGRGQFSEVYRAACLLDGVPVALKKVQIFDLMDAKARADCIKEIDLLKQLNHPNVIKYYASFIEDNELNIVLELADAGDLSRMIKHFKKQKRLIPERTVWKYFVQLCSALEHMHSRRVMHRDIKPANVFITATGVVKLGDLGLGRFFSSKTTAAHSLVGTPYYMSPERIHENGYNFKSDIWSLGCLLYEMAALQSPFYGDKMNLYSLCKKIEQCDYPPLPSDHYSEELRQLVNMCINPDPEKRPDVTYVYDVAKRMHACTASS
# Sequence of Casein kinase II subunit alpha (Homo sapiens) (P68400 whole entry, looked up): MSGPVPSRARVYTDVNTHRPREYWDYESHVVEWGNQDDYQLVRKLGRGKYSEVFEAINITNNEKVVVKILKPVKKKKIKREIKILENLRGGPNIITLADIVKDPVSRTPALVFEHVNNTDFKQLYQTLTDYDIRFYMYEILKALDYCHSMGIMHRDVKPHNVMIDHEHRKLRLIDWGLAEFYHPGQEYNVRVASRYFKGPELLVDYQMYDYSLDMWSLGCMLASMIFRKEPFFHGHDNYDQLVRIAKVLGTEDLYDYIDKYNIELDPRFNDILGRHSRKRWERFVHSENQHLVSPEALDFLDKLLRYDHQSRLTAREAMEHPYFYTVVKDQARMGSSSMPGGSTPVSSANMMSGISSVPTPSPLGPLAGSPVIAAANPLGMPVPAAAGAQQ
# Sequence of Sphingosine kinase 1 (Homo sapiens) (Q9NYA1 whole entry): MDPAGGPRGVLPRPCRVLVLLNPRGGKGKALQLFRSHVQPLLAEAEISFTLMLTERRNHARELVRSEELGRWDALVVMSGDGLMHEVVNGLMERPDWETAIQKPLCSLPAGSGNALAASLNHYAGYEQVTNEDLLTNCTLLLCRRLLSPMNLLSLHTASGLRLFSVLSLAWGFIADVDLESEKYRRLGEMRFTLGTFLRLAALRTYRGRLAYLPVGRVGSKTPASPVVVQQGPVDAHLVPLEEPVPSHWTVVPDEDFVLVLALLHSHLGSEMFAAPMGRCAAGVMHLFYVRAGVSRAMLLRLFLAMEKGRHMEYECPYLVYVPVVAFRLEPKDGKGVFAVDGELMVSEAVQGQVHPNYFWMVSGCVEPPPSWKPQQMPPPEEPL
Structure (SMILES),inhibition [1] [%],inhibition [2] [%],inhibition [3] [%],inhibition [4] [%],inhibition [5] [%],inhibition [6] [%],inhibition [7] [%],inhibition [8] [%],inhibition [9] [%],inhibition [10] [%],inhibition [11] [%],inhibition [12] [%],inhibition [13] [%],inhibition [14] [%],inhibition [15] [%],inhibition [16] [%],inhibition [17] [%],inhibition [18] [%],inhibition [19] [%],inhibition [20] [%]
c1ccc(-c2n[nH]cc2-c2ccnc(-c3ccc(OCCN4CCOCC4)cc3)c2)nc1,-1.7,0.79,-2.14,-3.28,-4.72,-2.42,-8.48,-4.16,-6.86,-5.44,-6.6,1.71,-2.23,-2.95,-2.74,-1.49,-2.27,-5.33,-3.67,
CN(C)CCCNc1nccc(-c2c(-c3ccc(F)cc3)nn3cc(C(F)(F)F)ccc23)n1,-2.46,-0.03,-0.25,1.85,6.47,4.46,-1.7,1.56,0,2.49,1.28,2.23,4.09,1.87,1.49,1.82,-1.46,2.85,1.37,5.9
